Assay results published in paper PMC4336329 (PLoS ONE, 2015).
Out of some 310,000 compounds screened, about 2,200 (0.71%) showed an effect of 50% or more. The effect is printed as a negative number. Shown is part of a subset that was picked to be rich in strong results.

The molecules below were run against human ether-à-go-go-related gene (hERG) potassium channel (human, UniProt Q12809) (assay: primary screen, population patch clamp on CHO cells stably expressing hERG; higher = less effect of the substance).
Sequence of human ether-à-go-go-related gene (hERG) potassium channel (Q12809 whole entry, looked up): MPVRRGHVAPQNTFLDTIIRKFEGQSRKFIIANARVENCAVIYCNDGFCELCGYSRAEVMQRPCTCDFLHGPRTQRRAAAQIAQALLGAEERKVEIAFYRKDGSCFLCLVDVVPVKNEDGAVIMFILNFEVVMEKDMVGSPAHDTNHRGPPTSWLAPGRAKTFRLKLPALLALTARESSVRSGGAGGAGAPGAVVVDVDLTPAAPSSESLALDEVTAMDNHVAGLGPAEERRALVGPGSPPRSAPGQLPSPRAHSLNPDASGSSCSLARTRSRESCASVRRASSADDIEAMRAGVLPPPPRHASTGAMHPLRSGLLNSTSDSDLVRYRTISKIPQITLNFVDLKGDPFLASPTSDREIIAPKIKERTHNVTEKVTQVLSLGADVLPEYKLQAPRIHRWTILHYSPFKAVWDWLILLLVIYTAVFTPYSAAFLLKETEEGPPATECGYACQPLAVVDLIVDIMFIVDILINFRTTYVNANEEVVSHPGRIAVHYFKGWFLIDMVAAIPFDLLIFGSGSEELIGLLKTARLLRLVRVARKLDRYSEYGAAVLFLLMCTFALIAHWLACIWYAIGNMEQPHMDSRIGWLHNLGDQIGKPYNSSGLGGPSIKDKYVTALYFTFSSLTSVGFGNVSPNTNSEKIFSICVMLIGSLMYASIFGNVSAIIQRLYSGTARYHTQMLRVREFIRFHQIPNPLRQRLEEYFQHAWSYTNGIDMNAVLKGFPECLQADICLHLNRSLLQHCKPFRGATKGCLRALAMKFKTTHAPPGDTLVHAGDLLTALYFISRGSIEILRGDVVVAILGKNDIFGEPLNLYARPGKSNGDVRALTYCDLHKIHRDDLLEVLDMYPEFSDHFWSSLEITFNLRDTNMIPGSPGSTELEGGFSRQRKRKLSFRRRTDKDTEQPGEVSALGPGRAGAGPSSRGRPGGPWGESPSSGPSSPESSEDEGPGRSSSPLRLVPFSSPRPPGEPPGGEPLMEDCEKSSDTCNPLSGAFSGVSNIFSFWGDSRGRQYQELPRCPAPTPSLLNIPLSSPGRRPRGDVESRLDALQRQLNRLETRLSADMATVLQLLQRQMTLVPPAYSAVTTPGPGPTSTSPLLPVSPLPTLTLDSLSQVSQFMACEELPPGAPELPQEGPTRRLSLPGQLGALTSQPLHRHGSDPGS

Compared with `CN(C)CCCN(C(=O)C1COc2ccccc2O1)c1nc2cc3c(cc2s1)OCO3.Cl` (stereo not shown), `CN(C)CCCN(C(=O)C1COc2ccccc2O1)c1nc2ccc(F)cc2s1.Cl` (stereo not shown) is lower in “hERG current change (%, negative = inhibition) at 1uM” value: -21.3% for the first, -64.9% for the second.

First: CN(C)CCCN(C(=O)c1ccc2c(c1)OCCO2)c1nc2ccc(Cl)cc2s1.Cl
Second: CN(C)CCN(C(=O)c1ccc2c(c1)OCCO2)c1nc2ccc(Cl)cc2s1.Cl
The “hERG current change (%, negative = inhibition) at 1uM” value of the first is lower: -3.81% for the first, 10.8% for the second.

Compared with `CN(C)CCCN(C(=O)C1=COCCO1)c1nc2ccc(Br)cc2s1.Cl`, `CN(C)CCN(C(=O)C1=COCCO1)c1nc2ccc(F)cc2s1.Cl` is lower in “hERG current change (%, negative = inhibition) at 1uM” value: -25.1% for the first, -57.7% for the second.

Going from `Cc1ccc2nc(N(CCN(C)C)C(=O)C3=COCCO3)sc2c1.Cl` to `CN(C)CCN(C(=O)C1=COCCO1)c1nc2ccc(Cl)cc2s1.Cl`, the “hERG current change (%, negative = inhibition) at 1uM” value falls from -5.32% to -62.4%.

Going from `CN(C)CCCN(C(=O)CCc1ccccc1)c1nc2ccc(F)cc2s1.Cl` to `O=C(O)CCN(CCC(=O)O)c1nnc(SCc2ccccc2)s1`, the “hERG current change (%, negative = inhibition) at 1uM” value rises from -24.8% to 11.7%.

Going from `Cc1csc(SC(C)C(=O)NC2CCCCC2C)n1` (stereo not shown) to `CCOC(=O)C1CCN(c2ccc(Cl)nn2)CC1`, the “hERG current change (%, negative = inhibition) at 1uM” value falls from 7.18% to 0.0696%.

Compared with `COc1ccc2oc(=O)cc(-c3cc4ccccc4o3)c2c1`, `Cc1nc(C)n(CC(O)COc2ccc3ccccc3c2)n1` (stereo not shown) is higher in “hERG current change (%, negative = inhibition) at 1uM” value: -1.03% for the first, -0.527% for the second.

First: CC(=O)c1ccc(N2CCN(C(=O)C3CCCN3S(=O)(=O)c3cccc4nsnc34)CC2)cc1 (stereo not shown)
Second: O=C(C1CCCN1S(=O)(=O)c1cccc2nsnc12)N1CCN(c2ccc(F)cc2)CC1 (stereo not shown)
The “hERG current change (%, negative = inhibition) at 1uM” value of the first is higher: 14.6% for the first, -54.1% for the second.

Going from `O=C(C1CCCN(S(=O)(=O)c2cccc3cccnc23)C1)N1CCN(c2ccccc2F)CC1` (stereo not shown) to `O=C(C1CCCN(S(=O)(=O)c2cccc3cccnc23)C1)N1CCN(c2ccc(F)cc2)CC1` (stereo not shown), the “hERG current change (%, negative = inhibition) at 1uM” value falls from -27.5% to -50.1%.

Compared with `O=C(C1CCCN(S(=O)(=O)c2ccccc2)C1)N1CCN(c2ccc(F)cc2)CC1` (stereo not shown), `O=C(C1CCCN(S(=O)(=O)c2ccccc2)C1)N1CCN(c2ccccc2)CC1` (stereo not shown) is higher in “hERG current change (%, negative = inhibition) at 1uM” value: -62.4% for the first, -12.7% for the second.

First: COc1ccc(N2CCN(C(=O)C3CCCN(S(=O)(=O)c4cccc5cccnc45)C3)CC2)cc1 (stereo not shown)
Second: COc1ccc(N2CCN(C(=O)C3CCCN(S(=O)(=O)c4ccc(F)cc4)C3)CC2)cc1 (stereo not shown)
The “hERG current change (%, negative = inhibition) at 1uM” value of the first is higher: 5.91% for the first, -7.16% for the second.

First: O=C(C1CCCN1S(=O)(=O)c1cccc2nsnc12)N1CCN(c2ccccc2)CC1 (stereo not shown)
Second: Cc1ccc(S(=O)(=O)N2CCOCC2)cc1C(=O)N1CCC(Cc2ccccc2)CC1
The “hERG current change (%, negative = inhibition) at 1uM” value of the first is lower: -1.72% for the first, 11.2% for the second.

Compared with `CC(=O)N1CCN(C(=S)NC(=O)c2ccc(S(=O)(=O)N3CCOCC3)cc2)CC1`, `S=C(c1ccc(-c2ccccc2)cc1)N1CCOCC1` is lower in “hERG current change (%, negative = inhibition) at 1uM” value: 13.2% for the first, 7.87% for the second.

Going from `COc1ccc(C(=O)Nc2c(C)ccc3nsnc23)cc1[N+](=O)[O-]` to `COc1ccc(OCC(=O)Nc2cc(-c3nn4c(C)nnc4s3)ccc2C)cc1`, the “hERG current change (%, negative = inhibition) at 1uM” value rises from 3.23% to 3.66%.

Compared with `C#CCNC(=O)C1=C[C@H](c2ccc(Br)cc2)C[C@H](OCCCCO)O1`, `CC(=O)NCCOc1ccc(C(=O)O)cc1` is lower in “hERG current change (%, negative = inhibition) at 1uM” value: 11.3% for the first, 6.2% for the second.

First: COc1ccc([N+](=O)[O-])cc1N(CC(=O)Nc1ccccc1C(=O)N1CCOCC1)S(C)(=O)=O
Second: O=C(CN1CCCC1)NN=C(c1ccccc1)c1ccccc1
The “hERG current change (%, negative = inhibition) at 1uM” value of the first is higher: 4.57% for the first, -49% for the second.

Going from `COC(=O)C1=C(C(=O)OC)SC2(S1)C(C(=O)OC)=C(C(=O)OC)SC1=C2c2cc(C)ccc2NC1(C)C` to `COC(=O)C1=C(C(=O)OC)SC2(S1)C(C(=O)OC)=C(C(=O)OC)SC1=C2c2cccc(C)c2NC1(C)C`, the “hERG current change (%, negative = inhibition) at 1uM” value falls from 11% to -79.1%.

First: COC(=O)C1=C(C(=O)OC)SC2(S1)C(C(=O)OC)=C(C(=O)OC)SC1=C2c2cc(C)cc(C)c2NC1(C)C
Second: Cc1ccc(OCC(=O)Nc2cc(-c3nn4c(C)nnc4s3)ccc2C)cc1
The “hERG current change (%, negative = inhibition) at 1uM” value of the first is higher: 19.8% for the first, -2.75% for the second.

First: CCOC(=O)[C@@H]1[C@H]2COc3cc(OC)ccc3[C@@H]2N2C(=O)N(c3ccc(Br)cc3)C(=O)[C@@]12C
Second: Cc1ccc(-c2nn3c(C)nnc3s2)cc1NC(=O)COc1ccc(Cl)cc1
The “hERG current change (%, negative = inhibition) at 1uM” value of the first is higher: 5.83% for the first, -74.3% for the second.

First: O=C(CCl)NN=C(c1ccccc1)c1ccccc1
Second: CCN(CC)CC(=O)NN=C(c1ccccc1)c1ccccc1
The “hERG current change (%, negative = inhibition) at 1uM” value of the first is higher: 5.28% for the first, -78.2% for the second.

Going from `CCOC(=O)Cc1nnc(NC(=O)c2ccco2)s1` to `CN(C(=O)CSc1nnc(CNC(=O)c2ccccc2)o1)c1ccccc1`, the “hERG current change (%, negative = inhibition) at 1uM” value falls from 5.45% to 1.84%.

For `O=C(Nc1ccc(Cl)cc1)Nc1ccc2c(c1)OCO2`, the “hERG current change (%, negative = inhibition) at 1uM” value was 12.5%.
